Measurements: the OligoGym collection

target: TFEB; test: pooled miR-30 sensor sort-seq; sequence = guide strand; details: shRNA
Also: reference of the scale not given here.

Row | Sequence | sensor-assay potency score (higher = more potent)
1 | ATCTGTGAGCTCTCGCTTCTGG | -0.356
2 | TACACATTCAGGTGGCTGCTGG | -0.605
3 | TAGCGTGTTGGGCATCTGCATT | -1.17
4 | TAGCAGTGAGTCGTCCAGGAGC | -1.35
5 | TCATTGATGTTGAACCTTCGTC | -0.00793
6 | TCTCCTTTCAATTAAGTTGTGA | -0.161
7 | TTGTTGGTCATCTCCAGGCGGC | -1.28
8 | TTGATGTTGAACCTTCGTCTCC | -0.765
9 | AAGGACATCGTCCAGACGCATA | -1.55
10 | TTCGCTAGGCAGCTCCTGCTTC | -0.419
11 | TTGCAGGTCCTTCTGCATCCTC | -1.28

target: TFPI2; test: as above; details: shRNA

Row | Sequence | sensor-assay potency score (higher = more potent)
12 | TCATCTTTTGGACTGTAGCAAA | -1.13
13 | TTATTCTTCAGATACAACCATA | -1.04
14 | TACCTGTCGTAGTAGTAACGGA | -0.941
15 | TACAAGTAGCTTCATCTGGAAA | -1.17
16 | TTAGATTAAAGAAATACTTTTC | -0.873
17 | TTGTATTAATAAAAACTGGTGA | -0.407
18 | TGTCGTAGTAGTAACGGAGAAG | -1.18
19 | TCTCACAAACAGTTGAACCATA | -1.02
20 | TTTATATCTTATGCATTGCAAG | -1.47
21 | TAGGTGAAAGCATCACAGGTTC | -0.157
22 | TTGGATTAAAATAATAGCGAGT | -0.659
23 | TATAGGTGAAAGCATCACAGGT | -0.811
